Sfp PPTase inh – blocks B. subtilis Sfp PPTase activity; AID 1490; actives 3.5% (n = 310,000); Q9F4F7; Biochemical Sfp PPTase activity, qHTS; Potency, µM, usual class: inhibitors;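 note: the enzyme is Sfp with the accession as filed and its product quenches rhodamine fluorescence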
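Fluorescence-quenching assay with 15 nM Sfp, 5 uM rhodamine-CoA and 12.5 uM BHQ-2-labelled ybbR peptide in pH 7.6 Hepes/MgCl2 buffer. Enzyme was pre-incubated with compound for 15 min at room temperature. Rate was taken from the 30-min fluorescence change (525/598 nm).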
Tau fluor cs – counter-screen for tau fibril formation inhibitors; AID 1463; tau K18 P301L Alexa594 fluorescence, heparin fibrillization; actives 0.93% (n = 280,000); Potency, µM (highest dose often 57.7 µM); note: nearly all actives have a fitted effect of over 55% in size
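Human tau K18 P301L (15 uM unlabeled, 0.24 uM Alexa 594-labeled) in 100 mM sodium acetate pH 7 with 20 uM heparin, 6 hr at 37 C. ThT 30 uM added, 1 hr ambient; Alexa 594 FP and total fluorescence read at 555/632 nm.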
PLK1 PBD inh – PLK1 (human) polo-box domain binding inhibition; P53350; Plk1 PBD binding of FITC phosphopeptide, fluorescence polarization; Potency, µM, most hits filed as inhibitors; actives 2.8% (n = 360,000); note: series mostly up to about 57 µM; nearly all actives have a fitted effect of over 65% in size
Target sequence (P53350 whole entry, looked up, the tested form may be a part): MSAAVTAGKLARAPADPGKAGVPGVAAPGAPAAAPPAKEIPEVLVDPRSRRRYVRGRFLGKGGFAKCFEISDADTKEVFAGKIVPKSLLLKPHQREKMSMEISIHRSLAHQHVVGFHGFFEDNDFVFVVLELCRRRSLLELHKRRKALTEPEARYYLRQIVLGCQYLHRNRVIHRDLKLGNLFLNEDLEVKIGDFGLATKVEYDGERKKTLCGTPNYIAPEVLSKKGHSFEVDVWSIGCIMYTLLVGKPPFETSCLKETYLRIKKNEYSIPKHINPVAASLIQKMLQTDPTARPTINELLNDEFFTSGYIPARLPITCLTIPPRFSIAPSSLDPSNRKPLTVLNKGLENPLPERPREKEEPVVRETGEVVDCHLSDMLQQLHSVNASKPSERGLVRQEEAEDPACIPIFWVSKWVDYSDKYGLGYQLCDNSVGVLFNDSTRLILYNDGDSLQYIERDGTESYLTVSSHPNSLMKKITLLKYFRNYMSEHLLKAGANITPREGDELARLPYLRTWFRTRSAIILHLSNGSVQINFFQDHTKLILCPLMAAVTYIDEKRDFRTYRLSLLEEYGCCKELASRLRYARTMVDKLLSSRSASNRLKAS
VDR inhibitor – vitamin D3 receptor (human) inhibition. P11473. VDR-SRC2-3 peptide fluorescence polarization, 2 h. Potency, µM, hits mostly inhibitors. actives 0.93% (n = 400,000). AID 504847
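After 23 nl compound addition and a short centrifugation, plates sat for 2 hours at ambient temperature; polarization of fluorescence then indicated loss of VDR binding to peptide SRC2-3.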
Tau fibril FP – inhibitors of human tau fibril formation; actives 0.39% (n = 280,000); P10636; Potency, µM (top dose mostly 57.7 µM), usual class: inhibitors; K18 P301L tau heparin fibrillization, Alexa594 FP, 6 h; note: nearly all actives have a fitted effect of over 55% in size
Target sequence (P10636 561-689 P618L limits assumed): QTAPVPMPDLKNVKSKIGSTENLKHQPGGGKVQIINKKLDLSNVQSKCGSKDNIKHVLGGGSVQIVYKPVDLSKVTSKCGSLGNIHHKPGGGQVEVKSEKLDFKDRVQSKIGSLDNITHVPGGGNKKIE
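Heparin (20 uM) drove fibril formation of recombinant tau K18 P301L, 15 uM unlabeled with 0.24 uM Alexa 594 label, for 6 hr at 37 C in 100 mM sodium acetate pH 7. Fluorescence polarization (555/632 nm) read 1 hr after 30 uM ThT.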
Tau fibril ThT – blocks human tau fibril formation measured by thioflavin T. AID 1460. Potency, µM (highest dose often 57.4 µM), most hits filed as inhibitors. actives 2.1% (n = 270,000). recombinant tau K18 P301L (four-repeat tau fragment), heparin-induced fibrillization, ThT fluorescence; note: nearly all actives have a fitted effect of over 55% in size
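Aggregation was driven by heparin (20 uM final) acting on recombinant tau […] bearing P301L in 100 mM sodium acetate pH 7; fibrils were detected with Thioflavin T.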
USP1 UbRho – USP1-UAF1 deubiquitinase inhibition validated. shares compounds with VDR inhibitor. Ub-Rhodamine cleavage, fluorescence kinetic read. Potency, µM (titrated, usually from 114 µM), hits mostly inhibitors. actives 50% (n = 50). AID 540327
VDR confirm – inhibits human vitamin D receptor, primary hit validation | shares compounds with VDR inhibitor | VDR-coactivator inhibition assay, qHTS confirmation | Potency, µM, usual class: inhibitors | actives 89% (n = 840) | AID 602199
VDR FP fluor – VDR (human) coactivator binding inhibition, fluorescein polarization | shares compounds with VDR inhibitor | VDR-coactivator binding, fluorescein fluorescence polarization | Potency, µM (highest dose often 57.1 µM), most hits filed as inhibitors | actives 48% (n = 840) | AID 602200
VDR bla – inhibits human VDR in beta-lactamase reporter cells; actives 23% (n = 840); shares compounds with VDR inhibitor; VDR beta-lactamase reporter cells, FRET ratio; cells co-treated with VDR agonist LG190178; Potency, µM (titrated, usually from 46.1 µM), hits mostly inhibitors
VDR viability – counter-screen for vitamin D receptor inhibitors: cytotoxicity | Potency, µM (series often up to 48.3 µM), hits mostly cytotoxic | AID 602204 | cytotoxicity counter-screen, cell viability, qHTS | shares compounds with VDR inhibitor | actives 18% (n = 840); note: nearly all actives have a fitted effect of over 75% in size
TbPYK confirm – confirmation of Trypanosoma brucei pyruvate kinase inhibitors; shares compounds with PLK1 PBD inh; Potency, µM (series often up to 76.9 µM), hits mostly inhibitors; actives 67% (n = 890); AID 720569; recombinant TbPYK, Kinase-Glo ATP luminescence; note: nearly all actives have a fitted effect of over 70% in size
TbPYK orthogonal – orthogonal confirmation of Trypanosoma brucei pyruvate kinase inhibitors; shares compounds with PLK1 PBD inh; AID 720584; Potency, µM (titrated, usually from 76.9 µM), hits mostly inhibitors; actives 62% (n = 890); recombinant TbPYK, ADP-Glo luminescence, 60 min; note: nearly all actives have a fitted effect of over 75% in size
Numbers stand for hits; 0 = inactive; ? = inconclusive; - = no result shown; [ ] = remark or other dose. Only some compounds are listed: those with a hit (about 6% of all), similar ones and a draw of the others. Calls come from the whole dose curve; as a rule, active = well fitted curve in the direction sought with a large enough effect; inconclusive = small, poorly fitted or top-dose-only effect, or another doubt; inactive = no such curve, though single readings can be large; an effect the other way counts as inactive or inconclusive.

SMILES	Sfp PPTase inh	Tau fluor cs	PLK1 PBD inh	VDR inhibitor	Tau fibril FP	Tau fibril ThT	VDR confirm	VDR FP fluor	VDR bla	VDR viability	others
ON=C(CCc1ccccc1)c1ccccc1	-	-	0	0	-	-	-	-	-	-
CCOC(=O)c1ccccc1NC(=O)c1nn(C)c2c1COc1ccccc1-2	-	0	-	0	0	0	-	-	-	-
O=S1(=O)C=C(Sc2nnc(-c3ccccc3)o2)c2ccccc21	16µM	0	1.9µM	?	?	?	2.2	1.6µM	?	12µM	TbPYK confirm=20µM;TbPYK orthogonal=22µM
O=C(Nc1cc(S(=O)(=O)N2CCOCC2)ccc1N1CCCC1)c1ccc2c(c1)S(=O)(=O)c1ccccc1C2=O	10µM	?	4.7µM	45µM	?	25µM	8.4	3.5µM	0	0
O=CN/N=C/c1c(O)ccc2ccccc12	0	0	0	0	0	0	-	-	-	-
Cc1cccc(NC(=O)C2CCN(c3nnc(-n4c(C)ccc4C)s3)CC2)c1C	-	0	-	0	0	?	-	-	-	-
O=C(Nc1cc(S(=O)(=O)N2CCOCC2)ccc1N1CCCCC1)c1ccc(Cl)cc1	-	-	5.3µM	?	-	-	9.5	?	0	0
CCCn1c(SCC(=O)Nc2nc(-c3ccc(OC)cc3)cs2)nc2c1c(=O)n(C)c(=O)n2C	0	0	0	0	0	0	-	-	-	-	TbPYK confirm=0;TbPYK orthogonal=0
O=C(Nc1cc(S(=O)(=O)N2CCOCC2)ccc1N1CCCC1)c1ccc(Cl)cc1	-	-	7.5µM	?	-	-	13	7.9µM	0	?
O=C(/C=C/c1cccnc1)c1ccc([N+](=O)[O-])cc1	?	-	0	?	-	-	7.94	8.91µM	?	?
O=C(NC1CCCCC1NC(=O)c1ccco1)c1ccco1 (stereo not given)	0	0	0	0	0	0	-	-	-	-
CC1(C)CC(=O)C(C(C2=C(O)CC(C)(C)CC2=O)c2ccc(Br)s2)C(=O)C1 (stereo not given)	20µM	0	1.9µM	10µM	0	0	4.2	2.8µM	0	?	TbPYK confirm=14µM;TbPYK orthogonal=28µM
Cc1ccc(-c2csc3ncn(-n4c(C)ccc4C)c(=O)c23)o1	0	0	?	?	0	0	-	-	-	-	TbPYK confirm=0;TbPYK orthogonal=?
Nc1c(C(=O)N2CCCCC2)sc(=S)n1-c1ccccc1	0	0	3µM	?	?	?	7.1	7.1µM	0	0
CCCOc1ccccc1/C=C1/C(=O)ON=C1C	56.2µM	-	2.99µM	25.1µM	-	-	13.4	?	0	0
CCOC(=O)c1sc(NC(=O)C(C)C)c(C#N)c1C	0	0	3µM	28µM	0[2.34 µM]	0	3.8	?	0	0
Cc1cc(=O)cc2oc3cc(N)c(-c4c(C)cc(O)cc4O)c(C)c3nc1-2	50µM	?	-	?	22µM	14µM	-	-	-	-	USP1 UbRho=47µM
Cc1ccc(C(=O)c2coc3c2C(=O)C(=O)c2ccccc2-3)cc1	45µM	?	?	7.1µM	?	2.2µM	4.7	?	0	?
CC1=NOC(=O)/C1=C\c1ccc(-c2ccccc2Br)o1	56µM	0	0.42µM	13µM	0	?	9.5	?	?	?	TbPYK confirm=?;TbPYK orthogonal=0
Cc1ccc(Oc2c(C(N)=O)cc([N+](=O)[O-])cc2[N+](=O)[O-])cc1	?	?	21.2µM	28.2µM	?	8.91µM	10.6	12.6µM	?	5.62µM
COc1ccc(N2C(=O)C(Cl)=C(Oc3cccc(OC)c3)C2=O)cc1	8.91µM	0	1.89µM	28.2µM	22.4µM	14.1µM	3.16	2.82µM	5.8µM	11.9µM
Cc1ccc(C(=O)c2c(C)oc3c2C(=O)C(=O)c2ccccc2-3)cc1	50µM	0	?	3.5µM	?	3.5µM	1.5	4µM	?	5.6µM
COc1ccc(NS(=O)CCCc2ccccc2)cc1 (stereo not given)	-	-	0	-	-	-	-	-	-	-
COc1ccc(/C=C2\N=C(C)OC2=O)cc1[N+](=O)[O-]	0	0	?	79µM	0	?	11	?	0	0
O=S(=O)(c1ccccc1)N1N=C(c2ccc(O)cc2)CC1c1ccco1 (stereo not given)	?	-	0	0	-	-	-	-	-	-
SMILES	Sfp PPTase inh	Tau fluor cs	PLK1 PBD inh	VDR inhibitor	Tau fibril FP	Tau fibril ThT	VDR confirm	VDR FP fluor	VDR bla	VDR viability	others
Cc1nn(C)c2nc(NNC(=O)Nc3cc(Cl)nc(Cl)c3)cc(C(C)C)c12	0	?	-	?	0	0	-	-	-	-
COc1ccc(OC)c2c1C(=O)C(Cl)=C(Cl)C2=O	0.5µM	?	2.1µM	22µM	18µM	4.5µM	8.4	?	1.6µM	5.2µM
CC(C)c1ccc2c(c1)NC(c1ccc(F)cc1)=NC(c1cccs1)=N2	-	?	-	0	0	?	-	-	-	-
COc1ccccc1C1CC(=O)NC(C)=C1C(=O)OCC(C)C (stereo not given)	0	0	0	0	0	0	-	-	-	-
CCC(=O)NC1=C(Cl)C(=O)C(NC(=O)CC)=C(Cl)C1=O	0.56µM	?	1.7µM	14µM	3.5µM	2µM	6.7	5µM	15µM	13µM	TbPYK confirm=0.25µM;TbPYK orthogonal=0.4µM
CCCCOc1ccc(/C=C/C(=O)OCC(=O)NC(=O)NCC(C)C)cc1OCC	0	0	0	0	0	0	-	-	-	-	TbPYK confirm=0;TbPYK orthogonal=0
S=c1[nH]nc(-c2ccccc2)n1/N=C/c1ccc(-c2ccccc2Cl)o1	?	0	0	0	0	0	-	-	-	-
CC(C)c1ccc(C2c3c(oc4ccc(Cl)cc4c3=O)C(=O)N2CCCN2CCOCC2)cc1 (stereo not given)	-	0	-	0	0	?	-	-	-	-
CN(C(=O)CSc1nc2ccc(NC(=O)COc3ccc(F)cc3)cc2s1)c1ccccc1	-	?	-	0	0	0	-	-	-	-
Cc1oc2c(c1C(=O)c1ccc(Cl)cc1)C(=O)C(=O)c1ccccc1-2	?	0	?	?	?	2.2µM	3.5	3.5µM	2.9µM	3.8µM
